About 83,000 compounds went through this panel and 20% of them were active in at least one assay; those are over-represented in the sample as a whole.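 Cell lines were cultured in 96-well plates, exposed to a single compound concentration, and assessed for percent growth 48 hours later.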 A number with no mark means an inactive call. Activity calls are given as the source filed them. Rule for the calls: active = growth percent below 10; inactive = the rest.

Experiment in all cases: NCI-60 one-dose screen, 48 h (100 = growth as untreated, 0 = no growth, -100 = all killed)
In one assay the test system is HCT-15 colon. The settings on record: 10 µM unless noted.
The subject of another assay is HT29 colon. The following applies: 10 µM unless noted.
A further assay relates to SNB-75 CNS. The settings on record: 10 µM unless noted.
For the next assay, the system named is SNB-19 CNS. The following applies: 10 µM unless noted.
Another assay relates to U251 CNS. The settings on record: 10 µM unless noted.
Another assay relates to PC-3 prostate. The following applies: 10 µM unless noted.
The test system of another assay is SK-MEL-5 melanoma. The settings on record: 10 µM unless noted.
The subject of another assay is UACC-62 melanoma. The settings on record: 10 µM unless noted.
The test system of the next assay is LOX IMVI melanoma. The settings on record: 10 µM unless noted.
In a further assay the test system is SK-MEL-28 melanoma. The settings on record: 10 µM unless noted.
The next assay has as its system SK-MEL-2 melanoma. The following applies: 10 µM unless noted.
In a further assay the test system is EKVX NSCLC. The following applies: 10 µM unless noted.
A further assay relates to SN12C renal. The settings on record: 10 µM unless noted.
A further assay concerns UO-31 renal. The settings on record: 10 µM unless noted.
Another assay deals with TK-10 renal. The following applies: 10 µM unless noted.
Another assay relates to ACHN renal. The settings on record: 10 µM unless noted.
The subject of another assay is CAKI-1 renal. The settings on record: 10 µM.
The subject of the next assay is A498 renal. The following applies: 10 µM unless noted.
In the next assay the test system is CCRF-CEM leukemia. The following applies: 10 µM unless noted.
In a further assay the test system is MOLT-4 leukemia. The following applies: 10 µM unless noted.

For `O=C(N/N=C\c1ccc(Cl)cc1)c1ccc2nc(-c3ccc(Br)cc3)[nH]c2c1`, the growth with HCT-15 colon was -25.2% (active); with HT29 colon it was -52% (active); with SNB-75 CNS, 49.9%; with SNB-19 CNS, 5.18% (active); in the assay with U251 CNS, -70.6% (active); in the assay with PC-3 prostate, -23.7% (active). Besides, the growth in the assay on SK-MEL-5 melanoma was 22.2%; in the assay with UACC-62 melanoma it was 8.2% (active); in the assay with LOX IMVI melanoma, -80.5% (active); in the assay on SK-MEL-28 melanoma it was -14.7% (active); in the assay on SK-MEL-2 melanoma it was 82.7%; in the assay with EKVX NSCLC it was 0.288% (active). Besides, the growth is -14.6% (active) with SN12C renal; 15.9% with UO-31 renal; -26.8% (active) in the assay with TK-10 renal; -12.6% (active) in the assay on ACHN renal; -17.8% (active) with CAKI-1 renal; 65.4% in the assay with A498 renal. Further, the growth is 26.3% in the assay on CCRF-CEM leukemia and 11.6% in the assay on MOLT-4 leukemia.
With `C#CCOc1ccc(/C=N/Nc2nc(-c3cc4cc(Br)cc(Br)c4oc3=O)cs2)cc1`, the growth with HCT-15 colon is 95.2%; in the assay on HT29 colon, 104%; with SNB-75 CNS, 90.3%; in the assay with SNB-19 CNS it was 104%; in the assay with U251 CNS, 96.2%; with PC-3 prostate it was 88.1%. In addition, the growth was 98.5% in the assay with SK-MEL-5 melanoma; 88.1% with UACC-62 melanoma; 102% in the assay on LOX IMVI melanoma; 106% in the assay with SK-MEL-28 melanoma; 109% with SK-MEL-2 melanoma; 92.2% with EKVX NSCLC. Besides, the growth in the assay with SN12C renal is 92.1%; in the assay with UO-31 renal, 88.5%; with TK-10 renal, 142%; in the assay with ACHN renal, 98.8%; in the assay with CAKI-1 renal, 88.1%; with A498 renal, 85.4%. In addition, the growth in the assay on CCRF-CEM leukemia was 94.4%; in the assay on MOLT-4 leukemia, 62.8%.
For `Cn1c2ccc(Br)cc2c2c3c(c4c5cc(F)ccc5oc4c21)C(=O)N(O)C3=O`, the growth with HCT-15 colon is 89.2%; with HT29 colon, 101%; with SNB-75 CNS it was 70%; with SNB-19 CNS, 74.3%; in the assay on U251 CNS it was 79.8%; in the assay on PC-3 prostate, 68%. In addition, the growth in the assay on SK-MEL-5 melanoma is 90.3%; with UACC-62 melanoma, 80.2%; in the assay with LOX IMVI melanoma, 61.9%; in the assay with SK-MEL-28 melanoma, 112%; with SK-MEL-2 melanoma it was 110%; in the assay with EKVX NSCLC, 90.1%. Moreover, the growth in the assay on SN12C renal was 90.2%; in the assay on UO-31 renal, 75.4%; in the assay on TK-10 renal, 142%; in the assay with ACHN renal, 78%; with CAKI-1 renal it was 69.2%; in the assay on A498 renal, 94.2%. Further, the growth is 14.7% with CCRF-CEM leukemia and 43% in the assay on MOLT-4 leukemia.
Take `O=C1[C@@H]2Cc3c([nH]c4ccccc34)[C@H](c3c(Cl)cccc3Cl)N2C(=O)CN1C1CCN(Cc2ccccc2)CC1`: the growth with HCT-15 colon was -25.7% (active); in the assay with HT29 colon it was 2.12% (active); in the assay on SNB-75 CNS, 62%; with SNB-19 CNS, 61.8%; in the assay on U251 CNS, 38.9%; in the assay with PC-3 prostate it was 41.8%. For the same compound, the growth is 45.2% with SK-MEL-5 melanoma; 90.2% with UACC-62 melanoma; -80% (active) with LOX IMVI melanoma; 14.6% in the assay with SK-MEL-28 melanoma; 85.7% in the assay with SK-MEL-2 melanoma; 53.6% with EKVX NSCLC. The growth in the assay with SN12C renal was 15.5%; in the assay on UO-31 renal it was 14%; in the assay on TK-10 renal, 89.2%; in the assay with ACHN renal, 43.5%; in the assay on CAKI-1 renal, 74.3%; with A498 renal, 66.3%. The growth in the assay on CCRF-CEM leukemia was 3.54% (active); with MOLT-4 leukemia, 12.8%.
For the compound `O=C(O)c1ccc(-n2cc(CNc3ccc(Cl)cc3)c(-c3ccc(F)cc3)n2)cc1`, the growth in the assay with HCT-15 colon is 79.6%; in the assay on HT29 colon, 112%; in the assay on SNB-75 CNS, 131%; with SNB-19 CNS, 96.5%; in the assay on U251 CNS it was 90.4%; with PC-3 prostate it was 89%. In addition, the growth was 84.8% in the assay with SK-MEL-5 melanoma; 77.4% in the assay on UACC-62 melanoma; 84.3% in the assay with LOX IMVI melanoma; 95.6% in the assay with SK-MEL-28 melanoma; 99.1% in the assay on SK-MEL-2 melanoma; 81.1% in the assay on EKVX NSCLC. The growth in the assay with SN12C renal was 99%; in the assay on UO-31 renal it was 80.5%; with TK-10 renal, 119%; in the assay on ACHN renal, 78.9%; in the assay on CAKI-1 renal, 83.8%; in the assay with A498 renal, 88.6%. Besides, the growth in the assay with CCRF-CEM leukemia was 91.8%; with MOLT-4 leukemia it was 85.4%.
Take `Cc1ccc(NC(=O)c2cccc(CN3CCN(C)CC3)c2)cc1Oc1ccc(-c2[nH]nc3ncnc(N)c23)cc1`: the growth with HCT-15 colon is 86.1%; in the assay with HT29 colon it was 5.69% (active); with SNB-75 CNS, 66.8%; in the assay with SNB-19 CNS it was 81.9%; with U251 CNS, 64.6%; in the assay on PC-3 prostate, 72.9%. The growth with SK-MEL-5 melanoma is 76.7%; with UACC-62 melanoma, 73%; with LOX IMVI melanoma it was 29.9%; in the assay on SK-MEL-28 melanoma it was 72.9%; with SK-MEL-2 melanoma, 73.8%; with EKVX NSCLC it was 97.5%. In addition, the growth with SN12C renal was 80%; in the assay with UO-31 renal, 93.3%; with TK-10 renal it was 93.5%; in the assay with ACHN renal, 92.6%; in the assay on CAKI-1 renal it was 59.3%; in the assay with A498 renal it was 89.2%. Moreover, the growth in the assay on CCRF-CEM leukemia is 47%; with MOLT-4 leukemia, 0.353% (active).
As to `O=C(NNc1nc2cc(F)cc(F)c2n2cccc12)c1ncccn1`, the growth was 26.2% in the assay with HCT-15 colon; 25.4% in the assay on HT29 colon; -7.95% (active) in the assay on SNB-75 CNS; 20% with SNB-19 CNS; 14.4% with U251 CNS; 31.6% in the assay with PC-3 prostate. Besides, the growth with SK-MEL-5 melanoma was -40.9% (active); in the assay on UACC-62 melanoma, 2.21% (active); with LOX IMVI melanoma it was 5.13% (active); in the assay on SK-MEL-28 melanoma it was 22.8%; with SK-MEL-2 melanoma, 23.2%; with EKVX NSCLC, 11.1%. Moreover, the growth in the assay with SN12C renal is 15.7%; in the assay on UO-31 renal it was 16%; in the assay with TK-10 renal it was 26%; with ACHN renal it was 9.54% (active); with CAKI-1 renal, 17.4%; in the assay on A498 renal it was 23.8%. The growth was 7.19% (active) with CCRF-CEM leukemia and 13% in the assay on MOLT-4 leukemia.
As for `COc1ccc(/C=N/Nc2nc(N/N=C/c3ccc(OC)cc3O)nc(N3CCOCC3)n2)c(O)c1`, the growth in the assay on HCT-15 colon is 3.39% (active); in the assay with HT29 colon it was 56.4%; in the assay on SNB-75 CNS, 74.4%; with SNB-19 CNS it was 69.4%; in the assay with U251 CNS it was 45.6%; in the assay on PC-3 prostate, 35.8%. Further, the growth in the assay with SK-MEL-5 melanoma is 40.6%; in the assay with UACC-62 melanoma it was 69.3%; in the assay with LOX IMVI melanoma it was 45.4%; in the assay on SK-MEL-28 melanoma, 37.4%; in the assay with SK-MEL-2 melanoma, 82.6%; with EKVX NSCLC it was 46.6%. Also, the growth in the assay on SN12C renal was 75.1%; with UO-31 renal, 11.2%; in the assay on TK-10 renal it was 78.1%; in the assay on ACHN renal, 27.9%; with CAKI-1 renal it was 37.9%; with A498 renal, 66.8%. In addition, the growth with CCRF-CEM leukemia was 27.1%; in the assay with MOLT-4 leukemia, 35.3%.
